Laboratory results taken from PubChem BioAssay (EPA / NIEHS).
Inconclusive results are not listed. Active and inactive are the calls of the source. How the source made its calls, unless noted: active means hit-call score of the fitted dose curve at least 0.9, where 1 is the maximum; inactive means score below 0.9.

How the values were obtained:
[1] = read-out: Monokine induced gamma interferon (MIG), CXCL9 (gene 4283); assay: BSK_3C_MIG: BioMAP Diversity Plus: 3C Assay for Monokine induced gamma interferon (MIG) Biomarker Activity (AID 2283021); settings: primary human endothelial cells (HUVEC); actives raise or lower the signal;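 on AC50: MIG protein level measured by immunoassay in the treated endothelial cultures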
Method in brief: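 ELISA measurement of MIG in human umbilical vein endothelial cells 24 h after treatment. Cytotoxicity tracked by SRB staining in parallel cultures; gain or loss of signal fitted relative to DMSO.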

[2] = molecular target: human Vitamin D Receptor (VDR), VDR (gene 7421) (UniProt P11473); assay: ATG_VDR_TRANS: Attagene TRANS-FACTORIAL HepG2 Assay for human Vitamin D Receptor (VDR) (AID 2283022; active means hit-call score of the fitted dose curve at least 0.9, where 1 is the maximum)
human Vitamin D Receptor (VDR), VDR (gene 7421), sequence (P11473 whole entry, looked up): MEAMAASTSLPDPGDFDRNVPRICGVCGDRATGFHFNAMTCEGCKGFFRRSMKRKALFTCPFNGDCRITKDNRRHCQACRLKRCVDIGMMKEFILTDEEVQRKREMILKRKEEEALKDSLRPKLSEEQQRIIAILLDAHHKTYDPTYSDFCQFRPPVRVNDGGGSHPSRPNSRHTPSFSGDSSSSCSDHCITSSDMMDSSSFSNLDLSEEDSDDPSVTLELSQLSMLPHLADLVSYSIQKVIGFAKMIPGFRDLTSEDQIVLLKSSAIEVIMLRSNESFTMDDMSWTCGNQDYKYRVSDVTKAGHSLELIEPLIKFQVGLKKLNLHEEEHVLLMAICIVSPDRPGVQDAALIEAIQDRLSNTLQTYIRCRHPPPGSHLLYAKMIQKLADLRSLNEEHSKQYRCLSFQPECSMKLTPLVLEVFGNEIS
Method in brief: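 Multiplexed TRANS reporter in HepG2; 24 h treatment; reporter mRNA by RT-PCR plus capillary electrophoresis; upregulation scored relative to DMSO.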

[3] = BSK_3C_SRB: Viability Assessment in the BioMAP Diversity Plus: 3C Assay (AID 2283023); settings: primary human endothelial cells (HUVEC);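 further: fitted both ways against DMSO so a hit may be signal rise or drop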
Method in brief: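 Overt cytotoxicity is gauged in parallel confluent HUVEC cultures by SRB total-protein staining at the time of biomarker measurement, 24 h after dosing. Gain or loss of signal is fitted versus DMSO.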

[4] = BSK_3C_Vis: BioMAP Diversity Plus: 3C Assay for Morphology Visualization (AID 2283025); settings: primary human endothelial cells (HUVEC);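 further: fitted both ways so gain or loss versus DMSO counts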;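 on AC50: light microscopy image of cell morphology used as background control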
Method in brief: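 Light-microscopy visualization of HUVEC cultures at 24 h post-treatment, with DMSO as baseline for bidirectional fitting.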

[5] = read-out: Pselectin, SELP (gene 6403); assay: BSK_4H_Pselectin: BioMAP Diversity Plus: 4H Assay for Pselectin Biomarker Activity (AID 2283026); settings: primary human endothelial cells (HUVEC); actives raise or lower the signal
Method in brief: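 ELISA of surface P-selectin on HUVEC, 24 h after dosing, with parallel SRB staining (0.1% after 10% TCA fixation, 560 nm) for overt cytotoxicity. Activity fitted in both directions relative to DMSO.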

[6] = BSK_4H_SRB: Viability Assessment in the BioMAP Diversity Plus: 4H Assay (AID 2283027); settings: primary human endothelial cells (HUVEC);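 further: cells exposed to compound for 24 h before staining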;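 on AC50: curves fitted both ways versus DMSO so AC50 may be loss or gain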
Method in brief: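 HUVEC, 24 h post-dose; 10% TCA fix, 0.1% SRB stain, A560 nm. Total protein = overt cytotoxicity, parallel to biomarker read. Bidirectional fit vs DMSO baseline.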

[7] = BSK_BE3C_SRB: Viability Assessment in the BioMAP Diversity Plus: BE3C Assay (AID 2283028); settings: primary human bronchial epithelial cells;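 on AC50: fitted both ways so AC50 may mark signal gain or loss versus DMSO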
Method in brief: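 SRB total-protein staining (0.1%, after TCA fixation) of chemically dosed human bronchial epithelial primary cells at 24 h; DMSO serves as the negative control for bidirectional curve fitting.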

[8] = read-out: Urokinase-type plasminogen activator receptor (uPAR), PLAUR (gene 5329); assay: BSK_4H_uPAR: BioMAP Diversity Plus: 4H Assay for Urokinase-type plasminogen activator receptor (uPAR) Biomarker Activity (AID 2283030); settings: primary human endothelial cells (HUVEC); actives raise or lower the signal
Method in brief: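 Endpoint derived via bidirectional curve fitting against DMSO baseline; readout was ELISA detection of uPAR on umbilical vein endothelial cells at 24 h post-treatment, with SRB-stained parallel cultures assessing cytotoxicity.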

[9] = read-out: Vascular endothelial growth factor receptor 2 (Homo sapiens) (UniProt P35968); assay: BSK_4H_VEGFRII: BioMAP Diversity Plus: 4H Assay for Vascular endothelial growth factor receptor 2 (VEGFR2) Biomarker Activity (AID 2283031); settings: primary human endothelial cells (HUVEC); actives raise or lower the signal;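 on AC50: cell-surface VEGFR2 protein level quantified by ELISA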
Method in brief: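 In this multiplexed HUVEC system, biomarker ELISA was performed after 24 h chemical exposure. Parallel SRB staining (TCA fixation, 560 nm) tracked cytotoxicity; DMSO served as baseline.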

[10] = read-out: Human Leukocyte Antigen - DR isotype (HLADR), HLA-DRA (gene 3122); assay: BSK_BE3C_HLADR: BioMAP Diversity Plus: BE3C Assay for Human Leukocyte Antigen - DR isotype (HLADR) Biomarker Activity (AID 2283032); settings: primary human bronchial epithelial cells; actives raise or lower the signal
Method in brief: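 Cell-surface HLA-DR ELISA readout at 24 h after dosing in the BE3C primary human lung bronchial epithelial system; gain or loss of signal against DMSO, with parallel sulforhodamine B staining of total protein for overt cytotoxicity.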

[11] = read-out: Vascular cell adhesion molecule 1 (VCAM1), VCAM1 (gene 7412); assay: BSK_4H_VCAM1: BioMAP Diversity Plus: 4H Assay for Vascular cell adhesion molecule 1 (VCAM1) Biomarker Activity (AID 2283033); settings: primary human endothelial cells (HUVEC); actives raise or lower the signal
Method in brief: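 VCAM-1 ELISA read 24 h after chemical dosing of HUVEC in the BioMAP 4H system, with gain or loss of signal fitted relative to DMSO. Parallel SRB staining (560 nm) checked overt cytotoxicity.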

[12] = read-out: Interferon-gamma inducible Protein 10 (IP10), CXCL10 (gene 3627); assay: BSK_BE3C_IP10: BioMAP Diversity Plus: BE3C Assay for Interferon-gamma inducible Protein 10 (IP10) Biomarker Activity (AID 2283034); settings: primary human bronchial epithelial cells; actives raise or lower the signal
Method in brief: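 IP-10 quantified by ELISA in human primary bronchial epithelial cell cultures at 24 hours post-dosing. Gain or loss of signal fitted relative to DMSO; parallel SRB staining assessed overt cytotoxicity.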

[13] = read-out: Monokine induced gamma interferon (MIG), CXCL9 (gene 4283); assay: BSK_BE3C_MIG: BioMAP Diversity Plus: BE3C Assay for Monokine induced gamma interferon (MIG) Biomarker Activity (AID 2283035); settings: primary human bronchial epithelial cells; actives raise or lower the signal
Method in brief: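 Dose cells (human primary bronchial epithelial), incubate 24 h, quantify MIG by ELISA, then fit concentration–response in both directions relative to DMSO control.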

[14] = read-out: Transforming growth factor beta 1 (TGFb1), TGFB1 (gene 7040); assay: BSK_BE3C_TGFb1: BioMAP Diversity Plus: BE3C Assay for Transforming growth factor beta 1 (TGFb1) Biomarker Activity (AID 2283036); settings: primary human bronchial epithelial cells; actives raise or lower the signal
Method in brief: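 ELISA readout of TGF-b1 from human lung bronchial epithelial primary cells, taken 24 h post-treatment. Gain or loss of signal fitted relative to DMSO baseline, with parallel SRB staining for overt cytotoxicity.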

[15] = read-out: Plasminogen activator inhibitor-1 (PAI1), SERPINE1 (gene 5054); assay: BSK_BE3C_PAI1: BioMAP Diversity Plus: BE3C Assay for Plasminogen activator inhibitor-1 (PAI1) Biomarker Activity (AID 2283037); settings: primary human bronchial epithelial cells; actives raise or lower the signal
Method in brief: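 PAI-1 was measured by ELISA in human primary bronchial epithelial cultures 24 h after chemical dosing, with cytotoxicity checked by SRB total-protein staining in parallel cultures. Activity was fitted in both directions relative to DMSO.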

[16] = read-out: urokinase plasminogen activator (uPA), PLAU (gene 5328); assay: BSK_BE3C_uPA: BioMAP Diversity Plus: BE3C Assay for urokinase plasminogen activator (uPA) Biomarker Activity (AID 2283038); settings: primary human bronchial epithelial cells; actives raise or lower the signal
Method in brief: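 Using confluent primary human lung bronchial epithelial cultures, we dosed chemicals, waited 24 h, then ran a uPA ELISA, fitting bidirectionally against DMSO.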

[17] = read-out: Urokinase-type plasminogen activator receptor (uPAR), PLAUR (gene 5329); assay: BSK_BE3C_uPAR: BioMAP Diversity Plus: BE3C Assay for Urokinase-type plasminogen activator receptor (uPAR) Biomarker Activity (AID 2283039); settings: primary human bronchial epithelial cells; actives raise or lower the signal
Method in brief: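 uPAR levels were measured by ELISA after 24 h compound treatment of primary human bronchial epithelial cells, fitted in both directions relative to DMSO. Parallel SRB staining served as the cytotoxicity read-out.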

[18] = read-out: Interleukin-6 (IL6), IL6 (gene 3569); assay: BSK_CASM3C_IL6: BioMAP Diversity Plus: CASM3C Assay for Interleukin-6 (IL6) Biomarker Activity for (AID 2283040); settings: primary human coronary artery smooth muscle cells; actives raise or lower the signal
[19] = read-out: Matrix Metallopeptidase 1 (MMP1), MMP1 (gene 4312); assay: BSK_BE3C_MMP1: BioMAP Diversity Plus: BE3C Assay for Matrix Metallopeptidase 1 (MMP1) Biomarker Activity (AID 2283024); settings: primary human bronchial epithelial cells; actives raise or lower the signal
Method in brief: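 ELISA measurement of MMP-1 after 24 h compound exposure of primary human bronchial epithelial cells. Changes in either direction fitted relative to DMSO; parallel SRB staining checked overt cytotoxicity.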

Measured: AC50

Cc1ccc(Nc2ccc(O)c3c2C(=O)c2ccccc2C3=O)cc1
inactive: [1] | [2] | [3] | [4] | [5] | [6] | [7] | [8] | [9] | [10] | [11] | [12] | [13] | [14] | [15] | [16] | [17] | [18]

c1ccc2sc(SN(C3CCCCC3)C3CCCCC3)nc2c1
inactive: [1] | [2] | [6] | [7] | [8] | [10] | [13] | [14] | [15] | [16] | [17] | [18]
active: [3] 6.8 µM | [19] 6.54 µM | [4] 8.8 µM | [5] 5.21 µM | [9] 5.07 µM | [11] 5.45 µM | [12] 2.67 µM

CC(C)c1ccc(C(C)C)cc1
active: [3] 30.5 µM | [4] 37.8 µM | [5] 31 µM | [6] 30.7 µM | [8] 30.9 µM | [9] 33.3 µM | [10] 30.8 µM | [11] 35.1 µM | [12] 30.9 µM | [17] 20 µM | [18] 20 µM
inactive: [1] | [2] | [7] | [13] | [14] | [15] | [16]

Nc1cc([N+](=O)[O-])ccc1Cl
inactive: [1] | [2] | [3] | [4] | [5] | [6] | [7] | [8] | [9] | [10] | [11] | [12] | [13] | [14] | [15] | [16] | [17] | [18]

CC(=O)/C=C/C1=C(C)CCCC1(C)C
inactive: [1] | [2] | [3] | [4] | [5] | [6] | [7] | [8] | [9] | [10] | [11] | [12] | [13] | [14] | [15] | [16] | [17] | [18]

C=C(C)C(=O)O[C@H]1C[C@@H]2CC[C@@]1(C)C2(C)C
inactive: [2]
active: [1] 34.7 µM | [3] 13.8 µM | [4] 12.5 µM | [5] 11.3 µM | [6] 10.9 µM | [7] 34.7 µM | [8] 9.5 µM | [9] 5.29 µM | [10] 20 µM | [11] 10.1 µM | [12] 33.2 µM | [13] 30.4 µM | [14] 26.4 µM | [15] 20 µM | [16] 20 µM | [17] 32.2 µM | [18] 13 µM
